Source: PubChem BioAssay (National Center for Advancing Translational Sciences (NCATS))
HT1080-NT tox = kills 2HG-producing HT-1080-NT fibrosarcoma cells; HT-1080-NT fibrosarcoma viability, CellTiter-Glo ATP luminescence, 48 h; Potency, µM (highest dose often 46.1 µM), actives largely listed as cytotoxic; actives 1.6% (n = 360,000);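 note: NT is the 2HG producing partner of a matched IDH1 knockdown line; nearly all actives have a fitted effect of over 55% in size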
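Luminescent CellTiter-Glo readout after 48 hours of compound exposure at 37 degrees C defined viability of HT-1080-NT cells. Activity was normalized to DMSO wells and cell-free media wells; concentration-response curves were fitted and assigned curve classes.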
KB-V1 MDR tox = KB-V1 MDR subline cytotoxicity. AID 1347076. Potency, µM (series often up to 46.1 µM), usual class: cytotoxic. KB-V1 MDR cells viability, CellTiter-Glo, 72 h. actives 3.4% (n = 400,000); note: nearly all actives have a fitted effect of over 60% in size
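Cells of the MDR subline KB-V1 are plated, dosed with compound at multiple concentrations, and incubated 72 h at 37 degrees C; CellTiter-Glo is then added and luminescence read after 10 min.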
TDP1 cell CPT = growth inhibition of DT40 Tdp1-/-;hTDP1 cells with camptothecin (screen for TDP1 inhibitors); AID 686979; Potency, µM (highest dose often 46.2 µM), hits mostly inhibitors; chicken DT40 Tdp1-/-;hTDP1 cells + 20 nM CPT, ATP luminescence, 48 h; actives 12% (n = 420,000); note: nearly all actives have a fitted effect of over 55% in size
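Cell growth measured by CellTiter-Glo luminescence after a minimum 48 h, 37 C compound exposure with 20 nM CPT in Tdp1-knockout DT40 cells stably expressing hTDP1, seeded 400/well; qHTS titration format.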
HT1080 IDH1KD tx = toxicity to HT-1080 IDH1 knockdown cells (counter line). HT-1080 IDH1 knockdown viability, ATP luminescence, 48 h. Potency, µM (titrated, usually from 46.1 µM), actives largely listed as cytotoxic. actives 2% (n = 360,000)
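Knockdown cells (IDH1KD HT-1080) received compounds 2 h after plating at 750 cells/well and were kept 48 h at 37 °C in 5% FBS RPMI. A CellTiter-Glo luminescence read gave % activity for curve fitting.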
TDP1 cell noCPT = qHTS for Inhibitors of human tyrosyl-DNA phosphodiesterase 1 (TDP1): qHTS in cells in absence of CPT. DT40 Tdp1-/- hTDP1 cells, no CPT, ATP luminescence, 48 h. Potency, µM (titrated, usually from 46.2 µM), most hits filed as inhibitors. actives 15% (n = 420,000). AID 686978, 2013; note: nearly all actives have a fitted effect of over 55% in size
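No-CPT arm: Tdp1-/-;hTDP1 DT40 cells (400/well) plus compounds, incubated ≥48 hr at 37 °C. Readout CellTiter-Glo luminescence.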
KB-3-1 tox = kills parental KB-3-1 adenocarcinoma cells; KB-3-1 viability, CellTiter-Glo ATP luminescence, 72 h; Potency, µM (top dose mostly 46.1 µM), hits mostly cytotoxic; actives 1.4% (n = 400,000); AID 1347075; note: nearly all actives have a fitted effect of over 60% in size
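Cytotoxicity in the drug-sensitive parental line KB-3-1 was scored as loss of CellTiter-Glo luminescence following 72 h incubation with compound. Values come from curve fitting of normalized concentration-response data.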
Each line names hits and unclear results; the compound was inactive in the other large screens; ! = not active in a repeat. Hits are enriched below; roughly 19% of the tested compounds scored in any of these assays. Calls come from the whole dose curve; as a rule, active = well fitted curve in the direction sought with a large enough effect; inconclusive = small, poorly fitted or top-dose-only effect, or another doubt; inactive = no such curve, though single readings can be large; an effect the other way counts as inactive or inconclusive.

CCn1c(=S)sc2c(=O)n(CC(=O)NC(C)CCc3ccccc3)c(C)nc21 (stereo not given)	TDP1 cell CPT inconclusive, TDP1 cell noCPT 29µM
COc1ccc(NS(=O)(=O)c2ccc(N3CCOCC3)c(NC(=O)c3ccc(F)cc3)c2)cc1	HT1080-NT tox inconclusive, KB-V1 MDR tox inconclusive, TDP1 cell CPT 8.2µM, HT1080 IDH1KD tx inconclusive, TDP1 cell noCPT 13µM, KB-3-1 tox inconclusive
CC(=O)N1c2c(cc(Br)cc2S(=O)(=O)Nc2ccccc2C)CC1C (stereo not given)	TDP1 cell CPT inconclusive, TDP1 cell noCPT inconclusive (no result: HT1080-NT tox, HT1080 IDH1KD tx)
COc1ccccc1OCC(=O)Nc1c2c(nn1-c1ccccc1)CS(=O)(=O)C2	none
CCC(=O)Nc1ccc(C(=O)NNC(=O)CCCCC(=O)NNC(=O)c2ccc(NC(=O)CC)cc2)cc1	none
Cc1ccc(SSc2cc(C)ccc2N)c(N)c1	TDP1 cell CPT 7.3µM, TDP1 cell noCPT 8.2µM, KB-3-1 tox inconclusive
C=CCC[C@H](Cc1ccc(F)cc1)C(=O)OC[C@@H](C)NC(=O)[C@@H](CC=C)CC(=O)N[C@H](CO)Cc1ccccc1	TDP1 cell CPT inconclusive, TDP1 cell noCPT inconclusive, KB-3-1 tox inconclusive
O=C(Nc1cnccn1)c1cccc(C(F)(F)F)c1	none
Cc1cc(Cl)ccc1NC(=S)N1CCN(Cc2ccccc2)CC1	KB-V1 MDR tox 23.1µM
O=C(NNC(=S)Nc1ccc(Cl)cc1Cl)c1ccc(N2CCOCC2)c([N+](=O)[O-])c1	KB-V1 MDR tox inconclusive
COc1ccc(C(=O)NC(=S)Nc2ccc(Cl)c(C(=O)O)c2)cc1	none
COc1ccc(C(=O)CCN2CCN(c3ccccc3OC)CC2)cc1	HT1080-NT tox inconclusive, TDP1 cell CPT 3.7µM, TDP1 cell noCPT 5.2µM
COc1ccc(C(C)(C)C)cc1NC(=O)CSc1ncn[nH]1	none
CCOc1ccc(NS(=O)(=O)c2ccc3[nH]c(=O)[nH]c3c2)cc1	TDP1 cell noCPT inconclusive
COc1ccc(Br)cc1/C=C/c1ccc2cccc(O)c2n1	KB-V1 MDR tox inconclusive, TDP1 cell CPT inconclusive, TDP1 cell noCPT 21µM, KB-3-1 tox inconclusive
O=C(CSc1nc2ccccc2c(=O)n1Cc1ccco1)N1CCCCCC1	KB-V1 MDR tox 18µM, TDP1 cell CPT 21µM, HT1080 IDH1KD tx inconclusive, TDP1 cell noCPT inconclusive, KB-3-1 tox inconclusive
Cn1c(SCc2cccc(F)c2)nnc1-c1cnccn1	HT1080 IDH1KD tx inconclusive
CCOC(=O)C1CCCN(S(=O)(=O)c2ccc(F)c(C(=O)Nc3ccc(F)c(F)c3)c2)C1 (stereo not given)	HT1080-NT tox inconclusive, KB-V1 MDR tox inconclusive, TDP1 cell CPT 23µM!, TDP1 cell noCPT 16µM
CC(=O)N(C)c1ccc(NC(=O)Nc2ccccc2C)cc1	HT1080-NT tox inconclusive
COc1ccc(C2Nc3ccccc3C(=O)N2Cc2ccccc2)cc1COc1ccc(NC(C)=O)cc1 (stereo not given)	none (no result: HT1080-NT tox, TDP1 cell CPT, HT1080 IDH1KD tx, TDP1 cell noCPT)
COc1ccccc1CN1CCc2c([nH]c3ccccc23)C1	TDP1 cell CPT inconclusive, TDP1 cell noCPT inconclusive
Cc1csc2nc(COC(=O)c3ccc(NC(=O)C(C)C)cc3)cc(=O)n12	TDP1 cell CPT 18µM, TDP1 cell noCPT 26µM (no result: HT1080-NT tox, KB-V1 MDR tox, HT1080 IDH1KD tx, KB-3-1 tox)
COc1nc(-c2ccc(C)cc2)ccc1-c1noc(-c2ccc(C(C)(C)C)cc2)n1	TDP1 cell CPT inconclusive, TDP1 cell noCPT inconclusive (no result: HT1080-NT tox, HT1080 IDH1KD tx)
C[C@@H]1NC(=O)[C@@H](N)CNC(=O)[C@H](C2CCNC(N)=N2)NC(=O)/C(=C/NC(N)=O)NC(=O)[C@H](CNC(=O)C[C@@H](N)CCCN)NC1=O (stereo not given in full)	none (no result: HT1080-NT tox, KB-V1 MDR tox, HT1080 IDH1KD tx, KB-3-1 tox)
CNc1cc(-c2cc(OC)ccc2OC)ncn1	none
COc1ccc2nc(C)cc(NCc3ccc(F)cc3)c2c1	HT1080-NT tox inconclusive, TDP1 cell CPT inconclusive, HT1080 IDH1KD tx 16µM, TDP1 cell noCPT 23µM
CC(C)(C)OC(=O)N1CCC[C@H]1c1nnc(SC/C=C/c2ccccc2)o1	TDP1 cell CPT inconclusive, TDP1 cell noCPT 23µM
